# Screens (PubChem)
# The list is not random: actives were taken first. Their share in the collection is about 21%.
# DT40 TDP1 CPT – DT40-hTDP1 cell growth loss with CPT. chicken DT40 Tdp1-/-;hTDP1 cells + 20 nM CPT, ATP luminescence, 48 h. Potency, µM (titrated, usually from 46.2 µM), actives largely listed as inhibitors. 12% of 420,000 active. AID 686979; note: nearly all actives have a fitted effect of over 55% in size
#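 Chicken DT40 Tdp1-/- cells stably complemented with human TDP1 were seeded at 400 cells/well in medium containing 20 nM camptothecin, exposed to pin-transferred compounds, and grown at 37 °C for at least 48 hr. Viability was read as ATP luminescence.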
# D3 ag – agonists of human D3 dopamine receptor. P35462. D3R DiscoveRx beta-arrestin cells, luminescence, 90 min. max activation, %. 0.58% of 410,000 active. AID 652048; in the data active = max activation above about 30%
# Target sequence (P35462 whole entry, looked up): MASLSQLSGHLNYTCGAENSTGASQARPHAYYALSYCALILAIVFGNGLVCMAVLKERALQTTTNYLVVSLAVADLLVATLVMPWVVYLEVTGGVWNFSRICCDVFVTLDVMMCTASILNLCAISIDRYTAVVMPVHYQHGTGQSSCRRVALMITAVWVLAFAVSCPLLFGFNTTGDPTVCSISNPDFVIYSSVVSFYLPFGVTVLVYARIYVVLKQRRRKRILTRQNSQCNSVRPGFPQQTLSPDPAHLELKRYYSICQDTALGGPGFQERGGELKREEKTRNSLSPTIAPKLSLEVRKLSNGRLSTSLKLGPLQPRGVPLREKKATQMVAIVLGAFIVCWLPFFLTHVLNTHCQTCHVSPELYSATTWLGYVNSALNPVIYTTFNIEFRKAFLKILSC
#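 Agonist mode: compounds and dopamine controls were applied to plated cells for 90 min at 37 degrees C after an overnight attachment at 1500 cells/well. Luminescent read-out followed 30 - 60 minutes at room temperature with DiscoveRx detection reagent.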
# D3 antag – blocks the human D3 dopamine receptor | D3R cells, DiscoveRx beta-arrestin luminescence, antagonist mode; stronger effect = lower value | 2.5% of 360,000 active | AID 652054 | P35462 | max response, negative = inhibition, %; in the data active = max response below about -50%; inconclusive = no clear call, values can overlap the other calls
#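 Cells expressing the human receptor were seeded at 1500 cells/well, incubated overnight at 37 degrees C in 5% CO2, then exposed to library compounds with dopamine controls for 90 minutes at 37 degrees C before luminescent detection.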
# IL-1B inflam inh – blocks inflammasome-driven IL-1 beta release; activity change, % at 57.5 µM; THP-1 LPS/ATP IL-1B secretion, AlphaLISA, 16 h; stronger effect = lower value; 4.7% of 360,000 active; in the data active = activity change below about -50%; inconclusive = mostly about -30% to -49%
#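 Secreted IL-1B measured by AlphaLISA bead assay after 16 h compound exposure of THP-1 cells; compounds (final up to 57.5 uM) added 1 h before LPS (250 ng/mL) and ATP (1.25 mM) stimulation; lower signal means less secretion.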
# ClpP mod – qHTS Assay for Activators of ClpP. ATP-dependent Clp protease proteolytic subunit (Bacillus subtilis (strain 168)), P80244. purified B. subtilis ClpP, FRET peptide cleavage, 20 min. Potency, µM (titrated, usually from 57.5 µM). 1.9% of 340,000 active; active = well fitted falling curve with a large enough effect; inconclusive = small, poorly fitted or top-dose-only effect; inactive = no such curve, though single readings can be large or run the other way; note: the source files actives as falling curves though it sought activators and does not explain the sign; nearly all actives have a fitted effect of over 65% in size
# Target sequence (P80244 whole entry, looked up): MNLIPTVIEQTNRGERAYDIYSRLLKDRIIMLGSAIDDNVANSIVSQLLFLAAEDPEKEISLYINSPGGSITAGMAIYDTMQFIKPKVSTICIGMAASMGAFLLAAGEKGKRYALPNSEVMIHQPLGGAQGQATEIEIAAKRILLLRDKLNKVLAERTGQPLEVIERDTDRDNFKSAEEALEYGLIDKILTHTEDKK
#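 FRET quenching reversal measured ClpP activation: 10 microg/mL B. subtilis ClpP at pH 8 with the FRET-FV decapeptide, read at 430 nm after 320 nm excitation. The 20-min minus 0-min signal was scaled between DMSO/no-enzyme wells and ADEP (5.8 microM final).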
# DT40 TDP1 no CPT – qHTS for Inhibitors of human tyrosyl-DNA phosphodiesterase 1 (TDP1): qHTS in cells in absence of CPT; DT40 Tdp1-/- hTDP1 cells, no CPT, ATP luminescence, 48 h; Potency, µM (top dose mostly 46.2 µM), most hits filed as inhibitors; 15% of 420,000 active; AID 686978, 2013; note: nearly all actives have a fitted effect of over 55% in size
#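 No-CPT arm: Tdp1-/-;hTDP1 DT40 cells (400/well) plus compounds, incubated ≥48 hr at 37 °C. Readout CellTiter-Glo luminescence.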
# Hits are given with their value; n = inactive; u = inconclusive; x = no result shown. Unless noted, calls come from the whole dose curve; as a rule, active = well fitted inhibition curve with a large enough effect; inconclusive = small, poorly fitted or top-dose-only effect; inactive = flat fitted curve, though single readings scatter.
SMILES,DT40 TDP1 CPT,D3 ag,D3 antag,IL-1B inflam inh,ClpP mod,DT40 TDP1 no CPT
CN1c2ccsc2/C(=N/Nc2ccccc2)CS1(=O)=O,4.11µM,n,n,u,x,1.3µM
Cc1c(C(=O)NCCc2ccc(S(N)(=O)=O)cc2)sc2nc3n(c(=O)c12)CCCC3,n,n,x,x,n,n
CCc1ccc(NC(=O)CSCc2ccc(C(=O)O)cc2)cc1,n,n,n,n,n,n
COc1ccc(OCC(O)CN2CCCCCC2)cc1 (stereo unspecified),n,n,-54,n,n,n
O=C(NCCCN1CCOCC1)c1ccc(NS(=O)(=O)c2cccc([N+](=O)[O-])c2)cc1,n,n,n,n,n,n
O=C(NCc1ccco1)C1C(=O)Nc2ccccc2C(=O)N1C1CCCCC1 (stereo unspecified),n,n,n,n,n,n
CCOC(=O)CC1C(=O)NCCN1c1nc2ccc(C)cn2c(=O)c1/C=C1\SC(=S)N(CC(C)C)C1=O (stereo unspecified),u,n,n,n,x,u
OC(CSc1ccc(F)cc1)CN1CCN(c2ccccc2)CC1 (stereo unspecified),n,n,-72,n,x,n
CCOC(=O)C1=C(C)c2ccccc2N(C(=O)OC)C1(C)C(=O)OCC (stereo unspecified),10µM,n,n,n,n,10µM
c1nc(Nc2ccc(N3CCOCC3)cc2)c2ccsc2n1,u,n,n,n,x,u
CN(Cc1ccccc1)C(=O)C1CCN(Cc2cc3ccccc3n2Cc2ccccc2)CC1,u,n,x,x,n,u
COc1cccc(CN2CCN(c3ncccn3)CC2)c1,n,35.0,-58.6,n,n,n
Cc1ccc(C(=O)CCC(=O)OCc2nnc(-c3ccccc3)o2)cc1,n,n,-60.1,n,n,n
Cc1cccc(-n2cc3c(=O)n(C)c(=O)n(C)c3c2)c1,n,n,n,n,x,n
Cc1ccccc1NS(=O)(=O)c1cc(C(=O)NCCC2=CCCCC2)ccc1C,u,n,n,n,n,u
CC(=O)Nc1nc2c(C)c(Cl)ccc2s1,n,n,n,n,n,n
O=C(c1ccc(-c2ccc([N+](=O)[O-])cc2)o1)N1CCN(S(=O)(=O)c2cccs2)CC1,16µM,n,n,n,n,3.7µM
COc1ccc(S(=O)(=O)NCC(c2ccco2)N2CCc3ccccc32)cc1 (stereo unspecified),u,n,n,n,n,14.6µM
Cn1c(SCc2nnc(-c3ccccc3Br)o2)nc2sc3c(c2c1=O)CCC3,u,33.7,n,n,n,18.4µM
COc1ccc(S(=O)(=O)N2CCOC2CNC(=O)C(=O)NCc2ccc(F)cc2)cc1OC (stereo unspecified),n,n,n,n,n,u
O=C(O)c1cccc(NC(=S)NC(=O)c2cncc(Br)c2)c1,n,n,-63,n,n,n
CC1CC/C(=C\c2ccc3c(c2)OCO3)C(=O)/C1=C/c1ccc2c(c1)OCO2 (stereo unspecified),u,n,n,-55,n,u
CC(=O)N1CCc2c(sc(NC(=O)C3COc4ccccc4O3)c2C(N)=O)C1 (stereo unspecified),21µM,n,n,n,n,u
Cc1cc(C)c2nc(N3CCC(C(=O)N4CCN(C(=O)c5ccco5)CC4)CC3)sc2c1,u,n,n,u,n,15µM
COc1ccc([C@H]2CC(=O)C=C(c3cc(Br)ccc3OC)C2)cc1,18.4µM,n,n,n,n,16.4µM
SMILES,DT40 TDP1 CPT,D3 ag,D3 antag,IL-1B inflam inh,ClpP mod,DT40 TDP1 no CPT
CCCOc1ccc(C(=O)NNC(=S)NC(=O)c2cccs2)cc1,23µM,n,n,n,x,18µM
Fc1ccc(N2CCN(Cc3cnc(Cl)s3)CC2)cc1,n,n,n,n,n,n
CCCS(=O)(=O)c1c(S(=O)(=O)CCC)c2c3ccccc3ccn2c1C(=O)OC,u,n,n,u,u,26µM
CN(CC(=O)NCCc1ccccc1)S(=O)(=O)c1ccccc1,n,n,n,n,n,n
O=[N+]([O-])c1ccc(N2CCN(Cc3ccccc3)CC2)s1,u,n,-65.7,n,x,u
CCc1ccc(CNC(=O)C(C)n2ccc3cc(S(=O)(=O)N4CCCCCC4)ccc32)cc1 (stereo unspecified),u,n,x,x,n,u
O=C(COc1ccccc1C(=O)Nc1ccccc1)Nc1ccccc1Cl,u,x,x,x,n,u
O=C(NCCCN1CCN(c2ccccc2)CC1)c1sc2ncccc2c1-n1cccc1,u,n,x,x,n,u
C=CCNc1nc(NCc2ccc(NC(C)=O)cc2)c2sc(-c3ccccc3)cc2n1,8.2µM,n,n,u,u,9.2µM
CC(=O)c1ccc(NC(=O)CSc2nccn2Cc2ccc3c(c2)OCO3)cc1,u,n,x,x,n,u
Cc1c(C(=O)N(Cc2ccc(N(C)C)cc2)CC2CCCO2)oc2ccc(Cl)cc12 (stereo unspecified),16.4µM,n,x,x,n,20.6µM
CCOc1ccc(C(=O)N2CCN(Cc3cc(=O)n4nc(-c5cccc(OC)c5)sc4n3)CC2)cc1,u,n,x,x,n,20.6µM
Cc1ccc(CNC(=O)CSc2nc3c(sc4ccccc43)c(=O)n2CCCN2CCCC2)cc1,23µM,n,n,-90,x,u
c1ccc(-c2ccc(C3=Nn4c(nnc4-c4cc(-c5ccccc5)n[nH]4)SC3)cc2)cc1,u,n,n,n,n,u
CCOc1ccc(Cl)cc1CNCCNCCO,u,n,u,n,n,u
CCOc1ccc(CCNC(=O)Cn2ccc3cc(S(=O)(=O)N4CCCCC4)ccc32)cc1,u,n,x,x,n,u
COC(=O)c1ccc(NC(=S)Nc2ccc3ccccc3c2)cc1,n,n,n,n,n,n
O=C(NCCCn1ccnc1)/C(=C\c1ccc(Br)cc1)NC(=O)c1ccccc1F,n,n,n,n,n,n
Cc1ccc(C)c(N2CCN(C(=O)Cn3c(=O)oc4cc(S(=O)(=O)N5CCCC5)ccc43)CC2)c1,16µM,n,n,n,n,12µM
O=C(CCN1C(=O)S/C(=C\c2ccccc2)C1=O)N1CCOCC1,u,n,n,-80.1,n,n
Clc1ccc(CN2CCN(c3ncnc4sc5c(c34)CCCC5)CC2)cc1Cl,21µM,n,x,x,n,23µM
CC(C)(C)OC(=O)N1CCC(c2c(C(=O)NC3CC3)cnn2-c2ccccc2)CC1,n,n,n,n,n,n
CCN(CC)S(=O)(=O)c1ccc(C(=O)Nc2ccc3c(c2)OCCO3)cc1,n,n,u,n,n,n
